“And” between values parts separate entries of the source, which are not always exact repeats. Equal entries are not always repeated. Inconclusive results are not listed. The source made the active and inactive calls. Cut-off read from the data, not from the text of the source, unless noted: active = inhibition above about 80%; inactive = the rest.
Experiments:
[1] = protection against mutant huntingtin cytotoxicity, PC12 cells, LDH release (AID 1610); settings: PC12 mutant huntingtin toxicity, final LDH at 4 uM, stronger effect = lower value
[2] = target: ATP-dependent translocase ABCB1 (Homo sapiens) (UniProt P08183); assay: MDR1 (ABCB1) efflux transporter inhibition, cell-based (AID 377; in the data active = fluorescence slope change above about 50%); settings: MDR1-expressing cells, fluorescent substrate accumulation slope; stronger effect = higher value; concentration not given here
Sequence of ATP-dependent translocase ABCB1 (Homo sapiens) (P08183 whole entry, looked up): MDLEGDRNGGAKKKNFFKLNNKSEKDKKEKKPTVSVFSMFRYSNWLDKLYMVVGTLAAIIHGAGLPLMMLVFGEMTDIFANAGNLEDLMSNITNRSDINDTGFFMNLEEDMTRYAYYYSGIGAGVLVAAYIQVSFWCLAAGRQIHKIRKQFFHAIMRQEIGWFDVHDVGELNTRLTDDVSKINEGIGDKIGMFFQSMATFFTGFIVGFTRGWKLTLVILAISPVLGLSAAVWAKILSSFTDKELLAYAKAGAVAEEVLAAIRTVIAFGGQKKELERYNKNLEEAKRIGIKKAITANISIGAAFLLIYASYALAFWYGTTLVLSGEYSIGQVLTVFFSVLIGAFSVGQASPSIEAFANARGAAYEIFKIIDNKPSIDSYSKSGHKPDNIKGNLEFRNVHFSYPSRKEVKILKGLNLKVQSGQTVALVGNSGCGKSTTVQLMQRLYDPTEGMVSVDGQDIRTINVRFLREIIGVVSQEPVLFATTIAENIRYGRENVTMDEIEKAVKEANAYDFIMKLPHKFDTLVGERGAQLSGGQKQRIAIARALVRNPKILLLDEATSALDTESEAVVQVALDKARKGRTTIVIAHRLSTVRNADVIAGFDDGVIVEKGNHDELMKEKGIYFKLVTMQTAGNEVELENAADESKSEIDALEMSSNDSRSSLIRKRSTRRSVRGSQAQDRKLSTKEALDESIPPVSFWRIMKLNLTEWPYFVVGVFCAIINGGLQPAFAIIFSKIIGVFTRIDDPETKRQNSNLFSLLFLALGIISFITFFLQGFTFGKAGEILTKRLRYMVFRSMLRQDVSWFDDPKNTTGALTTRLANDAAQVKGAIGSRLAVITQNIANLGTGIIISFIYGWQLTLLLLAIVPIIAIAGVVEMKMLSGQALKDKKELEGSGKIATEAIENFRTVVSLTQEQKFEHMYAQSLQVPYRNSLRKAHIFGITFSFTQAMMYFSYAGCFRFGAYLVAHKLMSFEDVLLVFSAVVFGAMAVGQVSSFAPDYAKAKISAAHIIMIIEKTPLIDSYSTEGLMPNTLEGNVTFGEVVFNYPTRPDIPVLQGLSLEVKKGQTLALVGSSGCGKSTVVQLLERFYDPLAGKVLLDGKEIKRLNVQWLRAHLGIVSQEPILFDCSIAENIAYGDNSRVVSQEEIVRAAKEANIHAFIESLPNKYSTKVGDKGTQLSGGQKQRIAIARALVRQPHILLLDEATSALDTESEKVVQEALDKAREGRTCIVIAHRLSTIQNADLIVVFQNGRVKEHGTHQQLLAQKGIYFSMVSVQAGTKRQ

[3] = UWB1.289 ovarian carcinoma cell growth inhibition, synergistic combos for chromothripsis tumors, BGB or cisplatin combos (AID 1671456); settings: UWB1.289 ovarian carcinoma cells, stronger effect = higher value;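 note: cells exposed to compound for four days; 0% = vehicle DMSO and 100% = killing by high DMSO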
[4] = LFS_MB_2R medulloblastoma cell growth inhibition, synergistic combos for chromothripsis tumors, cisplatin combos (AID 1671457); settings: LFS_MB_2R medulloblastoma cells, stronger effect = higher value;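 note: cells exposed to compound for four days before readout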
[5] = UWB1.289_BRCA1 ovarian cancer growth, cell-based, BGB or cisplatin combinations (AID 1671459); settings: UWB1.289 BRCA1 ovarian carcinoma, drug combinations, stronger effect = higher value
[6] = human astrocyte viability loss, single and combined drugs, cytotoxicity control for chromothriptic childhood tumor combination screen, cell-based, BGB or cisplatin IC20 combos (AID 1671460); settings: Human astrocytes, drug combinations, stronger effect = higher value;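 note: cells exposed to compounds for 96 hours before viability readout; 0% = vehicle and 100% = killing control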

**Q.** Which normalised LDH release [1] does the source give for `CC[C@H]1OC(=O)[C@H](C)[C@@H](O[C@H]2C[C@@](C)(OC)[C@@H](O)[C@H](C)O2)[C@H](C)[C@@H](O[C@@H]2O[C@H](C)C[C@H](N(C)C)[C@H]2O)[C@](C)(O)C[C@@H](C)CN(C)[C@H](C)[C@@H](O)[C@]1(C)O` here?
**A.** 0.795

**Q.** For `O=C(c1ccc(OCCN2CCCCC2)cc1)c1c(-c2ccc(O)cc2)sc2cc(O)ccc12`, which fluorescence slope change [2] is on record?
**A.** 82.4% (active)

**Q.** With `CCN(CC)CC#CCOC(=O)C(O)(c1ccccc1)C1CCCCC1` (stereo not given) as the compound, how does the fluorescence slope change [2] read?
**A.** 225% (active)

**Q.** For `O=c1[nH]c(=O)n(C2CCCO2)cc1F` (stereo not given), which inhibition ([3]; at 0.5 µM) is on record?
**A.** 3.3% (inactive) and -11.4% (inactive)

**Q.** And the inhibition ([3]; measured here: inhibition with BGB combination, at 0.05 µM)?
**A.** 7.79% and -33%

**Q.** And the inhibition ([3]; measured here: inhibition with cisplatin combination, at 0.05 µM)?
**A.** 4.79% and -22.4%

**Q.** What about the inhibition ([4]; at 0.5 µM) of the same compound?
**A.** -0.54% (inactive) and -25.9% (inactive)

**Q.** What about the inhibition ([4]; measured here: combination with cisplatin, at 0.5 µM) of the same compound?
**A.** 8.78% and -21.2%

**Q.** And the inhibition ([4]; measured here: combination with cisplatin, at 5 µM)?
**A.** 11.8% and -36.1%

**Q.** What about the inhibition ([5]; BGB combination, concentration series, at 5 µM) of the same compound?
**A.** 6.02% and -15.3%

**Q.** What about the inhibition ([5]; at 0.5 µM) of the same compound?
**A.** 3.23% (inactive) and -25.5% (inactive)

**Q.** And the inhibition ([5]; cisplatin combination, concentration series, at 5 µM)?
**A.** 12% and 0.169%

**Q.** What about the inhibition ([6]; at 0.5 µM) of the same compound?
**A.** 4.65% (inactive) and -9.75% (inactive)

**Q.** And the inhibition ([6]; measured here: combo with BGB IC20, at 0.5 µM)?
**A.** 0.017% and -11.8%

**Q.** And the inhibition ([6]; measured here: combo with cisplatin IC20, at 0.5 µM)?
**A.** 11% and -8.67%
